“And” between values parts separate entries of the source, which are not always exact repeats. Equal values may be shown once. Inconclusive results are not listed. Where a call stands in place of a potency, no number is given. The source made the active and inactive calls. Calls come from the whole dose curve; as a rule, active = well fitted curve in the direction sought with a large enough effect; inconclusive = small, poorly fitted or top-dose-only effect, or another doubt; inactive = no such curve, though single readings can be large; an effect the other way counts as inactive or inconclusive.

Tested on in one test: not listed separately
The test can be described thus: qHTS assay for cell viability of HEK293 cells (AID 743288). Note: nearly all actives have a fitted effect of over 50% in size. The note with it: ATP luminescence (CellTiter-Glo), 18 h; max response: hits give low values. An outline of the steps: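 HEK293, 18 h, 37 C, ATP luminescence. Cells at 2,000/well were allowed at least 5 h to settle before dosing; CellTiter-Glo developed 30 min at RT.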
(In general: In qHTS, concentration-response curves come from the screen itself.)
For the compound `CCNc1nc(Cl)nc(NC(C)C)n1`, the max response is 2.61% (inactive) and -2.5% (inactive).
For the compound `ClC1=C(Cl)C2(Cl)C3C4CC(C5OC45)C3C1(Cl)C2(Cl)Cl` (stereo not drawn), the max response is -18.3% (inactive).
The same measure, in the same setting: the value for `CCOCN(C(=O)CCl)c1c(C)cccc1CC` was -18.2% (inactive) and -18.7% (inactive).
Take `ClC(Cl)=C(c1ccc(Cl)cc1)c1ccc(Cl)cc1`: the max response was -14.7% (inactive) and -6.72% (inactive) and -17.4% (inactive).
Same read-out and setting: the value for `ClC1=C(Cl)C2(Cl)C3C4C=CC(C4)C3C1(Cl)C2(Cl)Cl` (stereo not drawn) was -24.9% (inactive); that for `O=C(O)COc1ccc(Cl)cc1Cl` was 0.426% (inactive) [middle of 4 runs]; that for `COC(=O)NC(=S)Nc1ccccc1NC(=S)NC(=O)OC` was 1.27% (inactive) and -9.9% (inactive).
`C/C=C/c1ccc2c(c1)OCO2`: the max response was -1.69% (inactive).
On to `COP(=S)(OC)Oc1ccc([N+](=O)[O-])cc1`, for which the max response was -1.38% (inactive) and -0.0798% (inactive).
Same read-out and setting: next, `O=S1OCC2C(CO1)C1(Cl)C(Cl)=C(Cl)C2(Cl)C1(Cl)Cl` (stereo not drawn): -13.5% (inactive).
With `C=CCc1ccc(OC)cc1`, the max response is 2.04% (inactive).
On the same count and under the same terms, next, `ClC1=C(Cl)C2(Cl)C3C(Cl)C=CC3C1(Cl)C2(Cl)Cl` (stereo not drawn): -13.7% (inactive); `CNC(=O)O/N=C/C(C)(C)SC`: -1.1% (inactive) and -12.4% (inactive) and -2.16% (inactive).
Consider `c1ccc(N=Nc2ccccc2)cc1`, for which the max response was 1.24% (inactive) and -11.6% (inactive).
`CCc1cccc(CC)c1N(COC)C(=O)CCl`: the max response is -15.4% (inactive) and -21.3% (inactive).

Tested on in the next test: not listed separately
Put plainly: qHTS assay for cell viability of the p53RE-bla HCT-116 cell line (AID 743292). Note: nearly all actives have a fitted effect of over 55% in size. The note with it: p53RE-bla HCT-116 viability, ATP luminescence, 16 h; series mostly up to 95 µM. An outline of the steps: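 Readout: CellTiter-Glo luminescence after 30 min RT. Treatment: compounds in DMSO, 16 h, 37 C. Cells: CellSensor p53RE-bla HCT-116, 4,000/well, preincubated 5 h.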
Regarding `CCNc1nc(Cl)nc(NC(C)C)n1`, the Potency entry is “inactive”.
Same read-out and setting: the value for `ClC1=C(Cl)C2(Cl)C3C4CC(C5OC45)C3C1(Cl)C2(Cl)Cl` (stereo not drawn) was “inactive”; that for `CCOCN(C(=O)CCl)c1c(C)cccc1CC` was “inactive”.
Same read-out and setting: next, `ClC(Cl)=C(c1ccc(Cl)cc1)c1ccc(Cl)cc1`: “inactive”.
On to `O=C(O)COc1ccc(Cl)cc1Cl`, for which the Potency result is “inactive”.
Still for that read-out and setting: next, `COC(=O)NC(=S)Nc1ccccc1NC(=S)NC(=O)OC`: “inactive”; `C/C=C/c1ccc2c(c1)OCO2`: “inactive”.
Still for that read-out and setting: next, `COP(=S)(OC)Oc1ccc([N+](=O)[O-])cc1`: “inactive”.
Turning to `O=S1OCC2C(CO1)C1(Cl)C(Cl)=C(Cl)C2(Cl)C1(Cl)Cl` (stereo not drawn), the Potency result was “inactive”.
On the same count and under the same terms, next, `C=CCc1ccc(OC)cc1`: “inactive”.
Still for that read-out and setting: the value for `ClC1=C(Cl)C2(Cl)C3C(Cl)C=CC3C1(Cl)C2(Cl)Cl` (stereo not drawn) was “inactive”; that for `CNC(=O)O/N=C/C(C)(C)SC` was “inactive”.
Same read-out and setting: the value for `c1ccc(N=Nc2ccccc2)cc1` was “inactive”.
As to `CCc1cccc(CC)c1N(COC)C(=O)CCl`, the Potency result is “inactive”.

Another test concerns 3D7. The test can be described thus: qHTS profiling for inhibitors of Plasmodium falciparum proliferation (AID 504749). Note: nearly all actives have a fitted effect of over 60% in size. The note with it: P. falciparum in erythrocytes, SYBR Green DNA, 72 h; series mostly up to 28.7 µM. An outline of the steps:
(§1)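 SYBR Green fluorescence of parasite DNA, read after lysis and overnight dark incubation, measured growth over 72 h in erythrocyte culture at 0.3% parasitemia and 2.5% hematocrit. Data normalised to DMSO and 0.29 uM artemisinin, with plate-drift correction.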
Take `C[N+]1([O-])[C@@H]2CC(OC(=O)[C@@H](CO)c3ccccc3)C[C@@H]1[C@H]1O[C@H]12` (stereo partly drawn): the Potency entry is “inactive”.
The same measure, in the same setting: next, `ClC1=C(Cl)C2(Cl)C3C4CC(C5OC45)C3C1(Cl)C2(Cl)Cl` (stereo not drawn): “inactive”.
Consider `CCNC[C@H](O)c1cccc(O)c1`, for which the Potency entry was “inactive”.

The next test concerns AA1029. The test is described as above. The note with it: P. falciparum in erythrocytes, SYBR Green DNA, 72 h; series mostly up to 28.7 µM. Put shortly:
as §1
Take `C[N+]1([O-])[C@@H]2CC(OC(=O)[C@@H](CO)c3ccccc3)C[C@@H]1[C@H]1O[C@H]12` (stereo partly drawn): the Potency result is “inactive”.
The same measure, in the same setting: the value for `ClC1=C(Cl)C2(Cl)C3C4CC(C5OC45)C3C1(Cl)C2(Cl)Cl` (stereo not drawn) was “inactive”.
The same measure, in the same setting: next, `CCNC[C@H](O)c1cccc(O)c1`: “inactive”.

The next test relates to AS120. Described as above. Particulars: P. falciparum in erythrocytes, SYBR Green DNA, 72 h; series mostly up to 28.7 µM. Put shortly:
as §1
`C[N+]1([O-])[C@@H]2CC(OC(=O)[C@@H](CO)c3ccccc3)C[C@@H]1[C@H]1O[C@H]12` (stereo partly drawn): the Potency entry is “inactive”.
Take `ClC1=C(Cl)C2(Cl)C3C4CC(C5OC45)C3C1(Cl)C2(Cl)Cl` (stereo not drawn): the Potency result is “inactive”.
Still for that read-out and setting: next, `CCNC[C@H](O)c1cccc(O)c1`: “inactive”.

The test system of the next test is ATS189. The description is as above. The note with it: P. falciparum in erythrocytes, SYBR Green DNA, 72 h; series mostly up to 28.7 µM. An outline of the steps: as §1
As to `C[N+]1([O-])[C@@H]2CC(OC(=O)[C@@H](CO)c3ccccc3)C[C@@H]1[C@H]1O[C@H]12` (stereo partly drawn), the Potency result is “inactive”.
Turning to `ClC1=C(Cl)C2(Cl)C3C4CC(C5OC45)C3C1(Cl)C2(Cl)Cl` (stereo not drawn), the Potency result is “inactive”.
Turning to `CCNC[C@H](O)c1cccc(O)c1`, the Potency entry is “inactive”.

The subject of another test is C2A. The test is described as above. The note with it: P. falciparum in erythrocytes, SYBR Green DNA, 72 h; series mostly up to 28.7 µM. Put shortly: as §1
Consider `C[N+]1([O-])[C@@H]2CC(OC(=O)[C@@H](CO)c3ccccc3)C[C@@H]1[C@H]1O[C@H]12` (stereo partly drawn), for which the Potency result is “inactive”.
Take `ClC1=C(Cl)C2(Cl)C3C4CC(C5OC45)C3C1(Cl)C2(Cl)Cl` (stereo not drawn): the Potency entry was “inactive”.
Same read-out and setting: the value for `CCNC[C@H](O)c1cccc(O)c1` was “inactive”.

A further test has as its system CP185. The test is described as above. The note with it: P. falciparum in erythrocytes, SYBR Green DNA, 72 h; series mostly up to 28.7 µM. Put shortly: as §1
Take `C[N+]1([O-])[C@@H]2CC(OC(=O)[C@@H](CO)c3ccccc3)C[C@@H]1[C@H]1O[C@H]12` (stereo partly drawn): the Potency result was “inactive”.
Take `ClC1=C(Cl)C2(Cl)C3C4CC(C5OC45)C3C1(Cl)C2(Cl)Cl` (stereo not drawn): the Potency result is “inactive”.
The same measure, in the same setting: the value for `CCNC[C@H](O)c1cccc(O)c1` was “inactive”.

Another test has as its system CP191. Described as above. Particulars: P. falciparum in erythrocytes, SYBR Green DNA, 72 h; series mostly up to 28.7 µM. Put shortly:
as §1
For the compound `C[N+]1([O-])[C@@H]2CC(OC(=O)[C@@H](CO)c3ccccc3)C[C@@H]1[C@H]1O[C@H]12` (stereo partly drawn), the Potency result is “inactive”.
Same read-out and setting: the value for `ClC1=C(Cl)C2(Cl)C3C4CC(C5OC45)C3C1(Cl)C2(Cl)Cl` (stereo not drawn) was “inactive”.
Same read-out and setting: the value for `CCNC[C@H](O)c1cccc(O)c1` was “inactive”.

The test system of the next test is CP192. The test is described as above. Particulars: P. falciparum in erythrocytes, SYBR Green DNA, 72 h; series mostly up to 28.7 µM. Put shortly: as §1
On to `C[N+]1([O-])[C@@H]2CC(OC(=O)[C@@H](CO)c3ccccc3)C[C@@H]1[C@H]1O[C@H]12` (stereo partly drawn), for which the Potency result is “inactive”.
`ClC1=C(Cl)C2(Cl)C3C4CC(C5OC45)C3C1(Cl)C2(Cl)Cl` (stereo not drawn): the Potency result is “inactive”.
Still for that read-out and setting: the value for `CCNC[C@H](O)c1cccc(O)c1` was “inactive”.

(Values after PubChem BioAssay (NCATS).)
